D2 PAM-1: positive allosteric modulators of human D2 dopamine receptor | P14416 | DiscoveRx D2 beta-arrestin cells, luminescence, 90 min; 100% = 57 uM dopamine signal | potentiation, % (concentration not given with the values) | 360,000 compounds, 0.23% hits | AID 624464; in the data active = potentiation above about 50%; inconclusive = mostly about 30% to 49%
Target sequence (P14416 whole entry, looked up): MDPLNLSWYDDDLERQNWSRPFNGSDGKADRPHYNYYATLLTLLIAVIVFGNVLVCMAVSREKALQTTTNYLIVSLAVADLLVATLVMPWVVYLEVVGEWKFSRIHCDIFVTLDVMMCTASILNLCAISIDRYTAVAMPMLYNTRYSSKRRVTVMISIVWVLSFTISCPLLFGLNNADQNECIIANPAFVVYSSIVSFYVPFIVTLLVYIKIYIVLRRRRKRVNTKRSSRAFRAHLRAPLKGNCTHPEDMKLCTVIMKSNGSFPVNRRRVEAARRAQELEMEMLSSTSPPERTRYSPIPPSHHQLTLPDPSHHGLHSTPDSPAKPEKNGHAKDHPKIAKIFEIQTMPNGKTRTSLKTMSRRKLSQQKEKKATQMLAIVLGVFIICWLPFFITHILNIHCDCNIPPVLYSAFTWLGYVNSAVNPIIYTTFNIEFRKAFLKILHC
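PathHunter D2 cells, attached overnight at 37 deg C, received compound in DMSO plus dopamine at EC20 (50 nM final) for 90 min at 37 deg C. Beta-arrestin recruitment was read as luminescence after 1 h with detection reagent at ambient temperature.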
D2 ag-1: human D2 receptor agonism in beta-arrestin assay; P14416; DiscoveRx PathHunter D2 beta-arrestin, luminescence, 90 min; 100% = 57 uM dopamine signal; activation, % (no concentration beside the values); 360,000 compounds, 0.084% hits; AID 624465; in the data active = activation above about 40%; inconclusive = between about 15% and that limit
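Agonist mode: compounds alone added to overnight-plated D2 PathHunter cells for 90 min at 37 C, with 57 uM final dopamine (EC100) defining full response. Beta-arrestin recruitment detected by chemiluminescent reagent, read after 1 h at ambient temperature.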
D2 antagonist: D2 dopamine receptor (human) antagonism; P14416; HEK293 TREx D2 cells, calcium flux, dopamine EC80; inhibition, % at 10 µM; 340,000 compounds, 2% hits; AID 485344; in the data active = inhibition above about 30%; inactive = below that, where a call was filed; also: 0% is about no effect
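Read-out: kinetic calcium fluorescence (1 cycle/s) in inducible HEK293 T-REx D2 cells after an EC80 dopamine addition that followed 180 s compound preincubation. Loss of the dopamine response indicates antagonism.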
D2 PAM-2: positive allosteric modulators of human D2 dopamine receptor; P14416; HEK293 T-REx D2, calcium flux, EC20 dopamine potentiation; potentiation, % at 10 µM; 340,000 compounds, 0.34% hits; AID 485347;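 active = potentiation over 3 SD above the plate norm, cut at about 30% in these data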; also: 0% is about no effect
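Primary screen. Calcium kinetics in induced HEK293 T-REx D2 cells: compound pre-addition 180 s, EC20 dopamine, 180 s more.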
D2 ag-2: activates the human D2 dopamine receptor. HEK293 T-REx D2 cells, calcium flux agonist mode. activation, % at 2 µM. 340,000 compounds, 0.53% hits. AID 485358;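 active = activation over 3 SD above normal in the single-dose calcium agonist read, cut at about 30% in these data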; also: 0% is about no effect
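Calcium-flux readout, 1 cycle/sec over 180 s following compound pin transfer, in inducible HEK293 Trex D2 cells (force-coupled); dopamine controls included. Positive calcium responses during this window marked compounds as potential agonists.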
* = called active by the depositor; ? = inconclusive; nt = not tested or not shown. Shown are actives, neighbours in structure and some others; about 2.4% of the full set was active somewhere.

SMILES	D2 PAM-1	D2 ag-1	D2 antagonist	D2 PAM-2	D2 ag-2
CCOc1ccc(N2CC(c3nc(-c4cc(OC)c(OC)c(OC)c4)no3)CC2=O)cc1 (stereo not given)	nt	nt	nt	19	0
O=C(Nc1ccc(F)c(Cl)c1)C1Cc2ccccc2CN1S(=O)(=O)c1ccc(F)cc1 (stereo not given)	nt	nt	nt	-9	nt
COc1ccc(CCC(C)NC2C3CC4CC(C3)CC2C4)cc1 (stereo not given)	-15	-1	40*	-18	1
COc1ccc(C(=O)Nc2ccc(N3CCN(Cc4ccccc4)CC3)cc2)cc1	2	-10	6	-9	1
CC(C)CN1CCC(=O)N([C@H](CSc2ccc(Br)cc2)Cc2ccccc2)CC1	-9	2	36*	-10	0
CCC(CC)C(=O)N(c1ccc(F)cc1)C1C=CS(=O)(=O)C1 (stereo not given)	-7	2	73*	1	1
Cc1ccc(CN2C(=O)c3ccccc3Sc3ccc(C(=O)NC4CCCCC4)cc32)cc1	nt	nt	nt	nt	0
CSc1nnc(CCNS(=O)(=O)c2ccccc2Br)n1C	-2	-2	34*	-3	1
COc1cc(C2CC(=O)n3c(nc4ccccc43)S2)cc(OC)c1OC (stereo not given)	nt	nt	-2	30*	0
COc1ccc(C2=NN(C(=O)CSc3ncccn3)C(c3ccc(C)cc3)C2)cc1 (stereo not given)	-24	-2	-18	10	-1
Cc1cc(=O)n(Cc2ccc(Br)cc2F)c2c1c(C)nn2-c1ccccc1	nt	nt	nt	8	-1
CC(OCCN1CCCC1)(c1ccc(F)cc1)c1ccc(F)cc1	-11	-11	73*	-24	1
Cc1onc(C(=O)Nc2cccnc2Cl)c1[N+](=O)[O-]	2	4	6	2	0
CCOC(=O)C1(CC2CC2)CCN(Cc2cn(C)c3ccccc23)CC1	-11	-2	30*	-13	-1
O=C1CSC(c2cccnc2)N1CCc1ccccn1 (stereo not given)	-10	-5	55*	-3	-2
COc1ccc(C(CNC(=O)COc2ccc(Cl)c(C)c2)N2CCCCC2)cc1 (stereo not given)	-34	0	37*	-27	0
CCOc1ccc(N(CC)S(=O)(=O)N2CCCC(C(=O)Nc3cc(Cl)ccc3OC)C2)cc1 (stereo not given)	nt	nt	nt	0	1
CCN(C(=O)c1ccc2c(c1)OCO2)C1CCS(=O)(=O)C1 (stereo not given)	-15	-2	39*	-18	1
c1ccc(CSc2ncn[nH]2)nc1	-5	-2	42*	-4	1
Cc1cc(OCC(=O)O/N=C(\N)c2ccccc2)ccc1Br	0	7	1	-11	30*
CN(C)c1ccc(NC(=O)c2cccc(N3C(=O)C4C5C=CC(C5)C4C3=O)c2)cc1 (stereo not given)	4	1	36*	18	1
O=C(OCC(=O)N1CCCCC1)c1c[nH]c2ccccc12	9	-1	-15	68*	1
O=C(Nc1c(C(=O)N2CCN(c3ccccc3F)CC2)oc2ccccc12)c1cccc(F)c1	nt	nt	nt	2	0
COC(=O)c1ccc(Cl)cc1NC(=O)N(C)CCc1c(C)nn(C)c1C	nt	nt	nt	3	0
FC(F)(F)c1nnc2ccc(NCc3ccccc3)nn12	2	4	80*	2	0
COc1ccc(-c2nn(-c3ccccc3)cc2C(=O)NCCCn2ccnc2)cc1	-24	-1	30*	-24	-1
COc1ccc(CNC(=O)C2CCCN(S(=O)(=O)c3ccc(-n4cnnn4)cc3)C2)cc1 (stereo not given)	3	-3	36*	-16	1
CCOC(=O)CSc1nc(-c2ccc(C)cc2C)cc(-c2ccccc2)c1C#N	nt	nt	nt	9	2
Cc1cccc(S(=O)(=O)c2c(N)n(Cc3ccco3)c3nc4ccccc4nc23)c1	-9	-3	4	45*	3
